Results taken from the supplement of paper PMC10849652.
The full data set covers some 7,900 targets. This sample favours those with a hit. About 0.6% of all pairs of compound and target were hits. A number with no mark means an inactive call.

What was measured:
Assay in all cases: log2 fold change, soluble protein after heating vs DMSO (PISA); higher = thermal stabilisation; K562 cells, 10 uM, 30 min; active = over 0.2 and 3.5 SD of the protein, either way, in both replicates (recomputed)
[1] = compound: Cc1ccc(NC(=O)c2ccc(CN3CC[C@H](N(C)C)C3)c(C(F)(F)F)c2)cc1Nc1nccc(-c2cncnc2)n1 [bafetinib]
How it was run: (§1)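 Soluble protein was defined as the supernatant after 21,000xg for 90 min. It came from K562 cells at 2×10^6 cells/mL given 10 μM compound for 30 min, heated in aliquots for 3 min across 48°C-58°C, pooled, and extracted in PBS with 0.5% NP-40 at 4°C, and was quantified by TMTpro 16plex LC-MS/MS with equalised channel sums. Thermal stability against control samples, from duplicates, is reported as log2 fold change.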

[2] = compound: Cc1cccc(CC(=O)N2CCc3c2ccc(-c2cn(C)c4ncnc(N)c24)c3F)n1
How it was run: as §1

[3] = compound: Cc1cn(-c2cc(NC(=O)c3ccc(C)c(Nc4nccc(-c5cccnc5)n4)c3)cc(C(F)(F)F)c2)cn1 [nilotinib]
How it was run: as §1

[4] = compound: Cc1nc(Nc2n[nH]c3c2CN(C(=O)N[C@H](CN(C)C)c2ccccc2)C3(C)C)c2sccc2n1
How it was run: as §1

[5] = compound: Cc1nc(Nc2ncc(C(=O)Nc3c(C)cccc3Cl)s2)cc(N2CCN(CCO)CC2)n1 [dasatinib]
How it was run: as §1

[6] = compound: Cc1ncc(-c2ccnc(Nc3ccc(S(C)(=O)=O)cc3)n2)n1C(C)C
How it was run: as §1

[7] = compound: Cn1cc(-c2ccc3c(c2)CCN3C(=O)Cc2cccc(C(F)(F)F)c2)c2c(N)ncnc21
How it was run: as §1

[8] = compound: Cn1cc(-c2ccc3nnc(C(F)(F)c4ccc5ncccc5c4)n3n2)cn1
How it was run: as §1

[9] = compound: Cn1cncc1[C@@](N)(c1ccc(Cl)cc1)c1ccc2c(c1)c(-c1cccc(Cl)c1)cc(=O)n2C [tipifarnib]
How it was run: as §1

[10] = compound: FC(F)(F)c1ccc(/C=C/c2nc(COc3ccc(CCCCn4ccnn4)cc3)co2)cc1 [mubritinib]
How it was run: as §1

[11] = compound: NC(=O)Nc1cc(-c2cccc(F)c2)sc1C(=O)N[C@H]1CCCNC1
How it was run: as §1

[12] = compound: NC(=O)c1cnc(N[C@@H]2CCCC[C@@H]2N)nc1Nc1cccc(-n2nccn2)c1
How it was run: as §1

[13] = compound: NC1(c2ccc(-c3nc4ccn5c(=O)[nH]nc5c4cc3-c3ccccc3)cc2)CCC1
How it was run: as §1

[14] = compound: NCC(=O)Nc1ccc(-n2nc(C(F)(F)F)cc2-c2ccc3c(ccc4ccccc43)c2)cc1
How it was run: as §1

[15] = compound: Nc1ccccc1NC(=O)c1ccc(CNC(=O)OCc2cccnc2)cc1 [entinostat]
How it was run: as §1

[16] = compound: O=C(CCCCCCC(=O)Nc1ccccc1)NO [vorinostat]
How it was run: as §1

[17] = compound: O=C(CCCCCCNC(=O)c1cnc(N(c2ccccc2)c2ccccc2Cl)nc1)NO [citarinostat]
How it was run: as §1

[18] = compound: O=C(O)c1ccc2c(c1)nc(Nc1cccc(Cl)c1)c1ccncc12 [silmitasertib]
How it was run: as §1

[19] = compound: O=C1NC(=O)C(c2cnc3ccccn23)=C1c1cn2c3c(cc(F)cc13)CN(C(=O)N1CCCCC1)CC2
How it was run: as §1

[20] = compound: c1cc(OCCN2CCCCC2)cc(-c2n[nH]c3ccc(-c4nnc[nH]4)cc23)c1
How it was run: as §1

Sequence of UniProt Q9P016 (Q9P016 whole entry, looked up): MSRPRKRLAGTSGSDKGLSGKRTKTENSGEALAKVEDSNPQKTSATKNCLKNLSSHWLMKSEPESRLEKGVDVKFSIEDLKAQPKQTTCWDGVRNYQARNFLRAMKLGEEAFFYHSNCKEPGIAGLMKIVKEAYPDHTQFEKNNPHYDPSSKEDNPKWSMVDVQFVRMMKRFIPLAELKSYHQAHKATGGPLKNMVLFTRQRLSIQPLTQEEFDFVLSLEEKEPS
Sequence of UniProt P42226 (P42226 whole entry, looked up): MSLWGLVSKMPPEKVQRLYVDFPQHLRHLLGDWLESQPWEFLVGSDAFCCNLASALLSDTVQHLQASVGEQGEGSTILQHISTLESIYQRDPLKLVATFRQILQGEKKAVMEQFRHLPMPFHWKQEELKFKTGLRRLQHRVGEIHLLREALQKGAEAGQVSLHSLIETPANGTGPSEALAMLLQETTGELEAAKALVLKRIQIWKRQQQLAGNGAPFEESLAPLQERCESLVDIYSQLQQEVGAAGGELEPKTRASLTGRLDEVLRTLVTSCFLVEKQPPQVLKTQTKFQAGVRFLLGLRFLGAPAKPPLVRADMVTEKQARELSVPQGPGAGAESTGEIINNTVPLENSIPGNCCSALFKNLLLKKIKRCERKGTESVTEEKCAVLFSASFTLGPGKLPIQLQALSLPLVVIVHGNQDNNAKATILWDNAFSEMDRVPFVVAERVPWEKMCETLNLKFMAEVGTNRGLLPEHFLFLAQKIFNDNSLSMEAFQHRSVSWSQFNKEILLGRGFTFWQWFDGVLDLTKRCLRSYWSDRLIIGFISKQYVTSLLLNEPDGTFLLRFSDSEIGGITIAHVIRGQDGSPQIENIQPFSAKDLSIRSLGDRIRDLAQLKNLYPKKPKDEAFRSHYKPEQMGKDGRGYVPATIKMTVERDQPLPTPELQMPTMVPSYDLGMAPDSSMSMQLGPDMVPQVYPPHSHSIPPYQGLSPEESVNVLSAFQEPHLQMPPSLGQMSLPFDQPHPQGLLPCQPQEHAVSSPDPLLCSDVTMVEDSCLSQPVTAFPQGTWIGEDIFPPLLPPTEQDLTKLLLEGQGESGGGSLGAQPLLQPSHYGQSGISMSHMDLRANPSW
Sequence of UniProt Q8NBW4 (Q8NBW4 whole entry, looked up): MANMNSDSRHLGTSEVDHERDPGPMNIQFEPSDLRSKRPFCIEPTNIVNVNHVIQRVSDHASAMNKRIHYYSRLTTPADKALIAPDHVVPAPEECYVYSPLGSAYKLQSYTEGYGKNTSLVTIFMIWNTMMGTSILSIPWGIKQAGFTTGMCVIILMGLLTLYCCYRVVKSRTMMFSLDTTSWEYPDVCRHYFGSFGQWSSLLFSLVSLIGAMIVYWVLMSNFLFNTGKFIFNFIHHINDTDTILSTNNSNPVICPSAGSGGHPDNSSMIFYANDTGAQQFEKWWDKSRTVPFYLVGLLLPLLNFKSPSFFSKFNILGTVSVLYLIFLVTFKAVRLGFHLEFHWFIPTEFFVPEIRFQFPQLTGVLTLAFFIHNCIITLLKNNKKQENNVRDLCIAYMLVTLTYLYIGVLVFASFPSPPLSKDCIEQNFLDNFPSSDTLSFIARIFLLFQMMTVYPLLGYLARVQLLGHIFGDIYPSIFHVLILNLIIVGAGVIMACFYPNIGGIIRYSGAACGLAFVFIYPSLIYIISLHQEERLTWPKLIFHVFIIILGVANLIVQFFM
Sequence of UniProt P05455 (P05455 whole entry, looked up): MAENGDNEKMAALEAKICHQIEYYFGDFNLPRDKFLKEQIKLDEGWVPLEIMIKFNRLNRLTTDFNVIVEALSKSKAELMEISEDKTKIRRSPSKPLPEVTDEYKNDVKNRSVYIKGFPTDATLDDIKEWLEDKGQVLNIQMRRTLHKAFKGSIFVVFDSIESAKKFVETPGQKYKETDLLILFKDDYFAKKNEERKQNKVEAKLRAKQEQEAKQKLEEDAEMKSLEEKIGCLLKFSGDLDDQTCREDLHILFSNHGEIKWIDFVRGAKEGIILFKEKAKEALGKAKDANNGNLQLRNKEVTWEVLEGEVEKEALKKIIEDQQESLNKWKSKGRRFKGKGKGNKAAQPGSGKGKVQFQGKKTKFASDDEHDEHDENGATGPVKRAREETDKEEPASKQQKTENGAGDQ
Sequence of UniProt Q9H4L7 (Q9H4L7 whole entry, looked up): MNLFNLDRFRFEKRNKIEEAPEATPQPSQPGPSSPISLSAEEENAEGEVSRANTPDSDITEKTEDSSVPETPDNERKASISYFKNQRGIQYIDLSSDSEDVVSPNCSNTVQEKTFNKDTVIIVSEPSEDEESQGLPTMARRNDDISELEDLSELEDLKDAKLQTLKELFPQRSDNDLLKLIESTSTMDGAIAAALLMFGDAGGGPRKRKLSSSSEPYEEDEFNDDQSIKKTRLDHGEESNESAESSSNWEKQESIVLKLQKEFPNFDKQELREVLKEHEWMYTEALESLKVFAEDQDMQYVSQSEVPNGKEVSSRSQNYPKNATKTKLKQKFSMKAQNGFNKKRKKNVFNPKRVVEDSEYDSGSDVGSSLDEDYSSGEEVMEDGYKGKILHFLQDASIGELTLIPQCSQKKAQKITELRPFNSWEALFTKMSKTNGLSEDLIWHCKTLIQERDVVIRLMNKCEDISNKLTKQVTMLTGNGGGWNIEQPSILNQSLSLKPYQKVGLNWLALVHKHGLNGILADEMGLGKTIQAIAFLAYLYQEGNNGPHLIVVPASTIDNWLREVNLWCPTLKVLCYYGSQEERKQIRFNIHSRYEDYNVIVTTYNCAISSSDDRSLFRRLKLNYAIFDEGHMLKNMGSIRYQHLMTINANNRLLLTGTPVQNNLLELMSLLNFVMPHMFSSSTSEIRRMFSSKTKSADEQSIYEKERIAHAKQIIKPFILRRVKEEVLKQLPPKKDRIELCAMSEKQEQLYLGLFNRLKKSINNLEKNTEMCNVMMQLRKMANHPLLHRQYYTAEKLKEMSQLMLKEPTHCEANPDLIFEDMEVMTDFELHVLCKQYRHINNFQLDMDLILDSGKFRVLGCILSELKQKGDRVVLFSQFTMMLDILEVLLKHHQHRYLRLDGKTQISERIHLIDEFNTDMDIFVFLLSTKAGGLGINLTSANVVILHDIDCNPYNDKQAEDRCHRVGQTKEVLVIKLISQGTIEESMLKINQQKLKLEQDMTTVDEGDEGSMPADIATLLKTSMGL
Sequence of UniProt Q96DI7 (Q96DI7 whole entry, looked up): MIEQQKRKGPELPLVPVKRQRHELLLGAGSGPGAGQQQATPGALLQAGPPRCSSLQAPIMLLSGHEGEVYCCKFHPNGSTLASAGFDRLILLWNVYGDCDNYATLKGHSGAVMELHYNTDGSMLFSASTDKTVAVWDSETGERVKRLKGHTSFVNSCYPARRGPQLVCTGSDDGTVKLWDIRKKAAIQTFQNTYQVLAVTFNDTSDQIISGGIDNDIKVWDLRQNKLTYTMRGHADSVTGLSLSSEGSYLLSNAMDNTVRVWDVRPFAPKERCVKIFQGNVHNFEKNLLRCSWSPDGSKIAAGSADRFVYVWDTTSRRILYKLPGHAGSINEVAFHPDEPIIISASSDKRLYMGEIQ
Sequence of UniProt Q9Y5X3 (Q9Y5X3 whole entry, looked up): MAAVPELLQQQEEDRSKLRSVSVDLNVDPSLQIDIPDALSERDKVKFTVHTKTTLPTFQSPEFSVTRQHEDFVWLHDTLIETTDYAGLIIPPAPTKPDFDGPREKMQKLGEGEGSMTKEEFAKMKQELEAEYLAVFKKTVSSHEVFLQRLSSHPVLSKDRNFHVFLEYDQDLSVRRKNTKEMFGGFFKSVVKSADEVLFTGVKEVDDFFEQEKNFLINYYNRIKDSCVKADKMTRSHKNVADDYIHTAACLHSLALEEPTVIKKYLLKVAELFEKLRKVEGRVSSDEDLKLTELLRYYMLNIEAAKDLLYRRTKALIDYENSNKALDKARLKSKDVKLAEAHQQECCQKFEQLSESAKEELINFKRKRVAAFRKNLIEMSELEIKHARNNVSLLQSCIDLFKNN
Sequence of UniProt Q86VD7 (Q86VD7 whole entry, looked up): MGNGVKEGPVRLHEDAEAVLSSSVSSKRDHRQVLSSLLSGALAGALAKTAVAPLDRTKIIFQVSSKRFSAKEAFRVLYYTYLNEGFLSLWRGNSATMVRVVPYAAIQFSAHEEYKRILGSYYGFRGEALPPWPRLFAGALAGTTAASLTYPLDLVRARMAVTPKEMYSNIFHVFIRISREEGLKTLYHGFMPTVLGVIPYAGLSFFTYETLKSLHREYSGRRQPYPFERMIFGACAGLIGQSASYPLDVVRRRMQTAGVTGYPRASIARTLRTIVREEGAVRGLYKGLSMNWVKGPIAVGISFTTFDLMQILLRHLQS
Sequence of UniProt Q05519 (Q05519 whole entry, looked up): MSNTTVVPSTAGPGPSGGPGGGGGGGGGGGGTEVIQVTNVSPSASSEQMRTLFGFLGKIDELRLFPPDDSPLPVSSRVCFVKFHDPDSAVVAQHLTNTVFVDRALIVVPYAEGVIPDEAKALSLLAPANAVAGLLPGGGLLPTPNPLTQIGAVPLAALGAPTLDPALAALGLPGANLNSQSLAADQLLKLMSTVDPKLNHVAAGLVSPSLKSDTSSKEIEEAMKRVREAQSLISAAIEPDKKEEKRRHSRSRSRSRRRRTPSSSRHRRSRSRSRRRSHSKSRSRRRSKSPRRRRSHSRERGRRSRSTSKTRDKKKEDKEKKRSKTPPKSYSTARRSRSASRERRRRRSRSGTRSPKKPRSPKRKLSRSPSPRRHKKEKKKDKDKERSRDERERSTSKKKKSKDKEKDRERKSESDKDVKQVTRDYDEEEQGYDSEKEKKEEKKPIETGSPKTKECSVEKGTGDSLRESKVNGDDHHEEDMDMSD
Sequence of UniProt O95926 (O95926 whole entry, looked up): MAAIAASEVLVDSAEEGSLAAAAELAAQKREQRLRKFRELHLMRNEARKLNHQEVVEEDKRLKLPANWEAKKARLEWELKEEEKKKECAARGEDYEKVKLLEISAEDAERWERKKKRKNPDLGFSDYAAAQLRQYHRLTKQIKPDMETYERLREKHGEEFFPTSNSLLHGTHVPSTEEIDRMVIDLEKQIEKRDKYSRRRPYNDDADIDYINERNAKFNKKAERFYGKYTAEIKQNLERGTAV
Sequence of UniProt Q8N5G0 (Q8N5G0 whole entry, looked up): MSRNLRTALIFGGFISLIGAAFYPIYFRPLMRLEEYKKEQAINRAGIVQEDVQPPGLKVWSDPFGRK

Target	log2 fold change [1]	log2 fold change [2]	log2 fold change [3]	log2 fold change [4]	log2 fold change [5]	log2 fold change [6]	log2 fold change [7]	log2 fold change [8]	log2 fold change [9]	log2 fold change [10]	log2 fold change [11]	log2 fold change [12]	log2 fold change [13]	log2 fold change [14]	log2 fold change [15]	log2 fold change [16]	log2 fold change [17]	log2 fold change [18]	log2 fold change [19]	log2 fold change [20]
SRSF7 (UniProt Q16629)	0.073	-0.055	0.156	-0.642 (active)	0.171	0.044	-0.177	-0.126	0.181	-0.128	0	0.13	0.525	0.027	-0.079	0	-0.132	-0.144	0.357	-0.33
SMARCAD1 isoform 2 (UniProt Q9H4L7)	0.067	0.014	0.049	-0.056	-0.131	-0.049	0.088	0.034	-0.144	0.241	-0.109	-0.043	-0.187	-0.072	0.057	0.045	0.037	0.03	-0.187	0.088
SSB (UniProt P05455)	-0.022	-0.018	-0.057	-0.125	-0.06	-0.123	-0.048	-0.02	0.051	-0.111	-0.018	-0.181	-0.01	-0.091	0.039	0.085	0.02	-0.035	-0.089	-0.085
SMIM20 isoform 2 (UniProt Q8N5G0)	-0.011	-0.011	-0.037	-0.001	0.012	-0.102	0.05	0.156	0.017	0.009	-0.056	-0.032	0	0.002	0.031	0.057	-0.004	-0.01	-0.154	-0.049
TAX1BP1 (UniProt Q86VP1)	0.011	-0.095	-0.086	0.011	-0.024	0.047	-0.068	0.027	0.092	0.045	0.028	-0.062	-0.202	-0.102	-0.013	-0.183	0.061	0.042	-0.011	-0.081
SRSF10 (UniProt O75494)	0.044	-0.1	0.089	-0.079	0.336	0.076	-0.498	-0.173	0.215	-0.089	0.059	-0.096	0.444	0.063	-0.047	0.048	-0.153	0.103	0.304	-0.152
STAT6 (UniProt P42226)	0.027	0.502 (active)	-0.082	-0.181	-0.115	0.155	-0.099	-0.042	-0.164	0.179	-0.07	-0.065	-0.041	-0.268	0.044	0.108	0.061	0.041	-0.047	0.03
THYN1 (UniProt Q9P016)	0.009	-0.028	-0.021	0.044	-0.097	-0.009	-0.015	0.013	-0.036	0.031	0	-0.011	-0.048	-0.103	-0.004	0.011	0.008	-0.011	-0.022	-0.034
SLC25A42 (UniProt Q86VD7)	-0.081	-0.069	0.009	-0.024	-0.025	0.048	-0.022	-0.049	0.017	0.051	0.121	0.021	-0.015	0.05	-0.027	-0.102	-0.015	-0.033	-0.034	-0.046
SNX5 (UniProt Q9Y5X3)	-0.154	0.11	-0.078	0.006	-0.169	-0.314	0.05	0.001	-0.027	0.082	-0.022	-0.275	-0.332 (active)	-0.037	0.078	0.108	0.09	-0.061	-0.006	-0.11
SRSF11 (UniProt Q05519)	0.071	0.105	-0.024	-1.01 (active)	-0.034	-0.001	-0.078	0.015	-0.029	-0.01	-0.183	-0.032	-0.063	-0.074	0.018	0.06	0.046	-0.099	0.037	-0.038
SSR3 isoform 2 (UniProt Q9UNL2)	-0.064	0.034	-0.006	0.029	0.006	-0.047	0.107	-0.167	0.084	0.049	-0.056	0.18	-0.056	0.369 (active)	-0.04	0	0.068	0	-0.028	-0.114
SPG11 (UniProt Q96JI7)	-0.493	-0.584	-0.015	0.117	0.065	-0.006	-0.051	0.146	0.258	-0.009	-0.395	-0.138	0.145	-0.293	-0.25	-0.638	-0.233	0.01	0.041	-0.219
SYF2 (UniProt O95926)	-0.198	0.021	-0.017	0.25	0.119	0.308	-0.193	-0.021	0.027	-0.002	0.099	0.089	-0.032	0.101	-0.022	-0.11	-0.069	0.016	0.14	-0.153
SNRNP40 (UniProt Q96DI7)	0.018	-0.023	0.054	0.166	0.1	0.119	-0.051	-0.021	0.038	0.006	0.017	-0.017	0.065	-0.011	-0.067	-0.018	-0.008	0.058	0.04	-0.121
SLC38A9 (UniProt Q8NBW4)	-0.022	-0.04	0.02	0.05	0.094	-0.081	-0.017	-0.034	0.038	0.046	-0.129	0.009	-0.113	-0.025	0.034	0.007	0.004	0.035	-0.044	-0.043
